{"source": "PubChem BioAssay (NCATS)", "data": [{"experiment": "High-throughput drug toxicity screening in the BPDCN cell line Gen2.2 (AID 1224824);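 further: cells exposed to compounds for 48 h before reading; 100% = DMSO and 0% = bortezomib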", "settings": "Gen2.2 BPDCN cells; at 45.8 µM (top of the series) unless noted", "method_in_brief": "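Readout is ATP luminescence from Gen2.2 cells after two days of drug exposure in serum-containing medium at 37 °C. Values express percent activity, with vehicle defining full signal and 9.2 uM bortezomib defining zero.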", "units": {"cell viability, % of control (lower = more cytotoxic)": "%"}, "values": [{"smiles": "COc1ccccc1OCC(O)COC(N)=O", "note": "(configuration not stated)", "cell viability, % of control (lower = more cytotoxic)": 109}, {"smiles": "C1CCC(C(CC2CCCCN2)C2CCCCC2)CC1", "note": "(configuration not stated)", "cell viability, % of control (lower = more cytotoxic)": 7.33}, {"smiles": "COC(c1ccccc1)(c1ccccc1)[C@H](Oc1nc(C)cc(C)n1)C(=O)O", "cell viability, % of control (lower = more cytotoxic)": 195}, {"smiles": "N[C@@H](C(=O)N[C@@H]1C(=O)N2C(C(=O)O)=C(Cl)CS[C@H]12)c1ccccc1", "cell viability, % of control (lower = more cytotoxic)": 133}, {"smiles": "OCc1ccc(-c2nn(Cc3ccccc3)c3ccccc23)o1", "cell viability, % of control (lower = more cytotoxic)": 199}, {"smiles": "CS(=O)(=O)c1ccc([C@@H](O)[C@@H](CO)NC(=O)C(Cl)Cl)cc1", "cell viability, % of control (lower = more cytotoxic)": 94.5}, {"smiles": "O=c1oc2c(O)c(O)cc3c(=O)oc4c(O)c(O)cc1c4c23", "cell viability, % of control (lower = more cytotoxic)": 225}, {"smiles": "NS(=O)(=O)c1cc2c(cc1Cl)NC(C(Cl)Cl)NS2(=O)=O", "note": "(configuration not stated)", "cell viability, % of control (lower = more cytotoxic)": 43.4}, {"smiles": "CCCCCCNC(=O)n1cc(F)c(=O)[nH]c1=O", "cell viability, % of control (lower = more cytotoxic)": 106}, {"smiles": "CC(=O)[C@H]1CC[C@H]2[C@@H]3CC=C4C[C@@H](O)CC[C@]4(C)[C@H]3CC[C@]12C", "cell viability, % of control (lower = more cytotoxic)": 106}, {"smiles": "CCCc1nc(C)c2c(=O)[nH]c(-c3cc(S(=O)(=O)N4CCN(CC)CC4)ccc3OCC)nn12", "cell viability, % of control (lower = more cytotoxic)": 5.18}, {"smiles": "COc1c(N2CCNC(C)C2)c(F)cc2c(=O)c(C(=O)O)cn(C3CC3)c12", "note": "(configuration not stated)", "cell viability, % of control (lower = more cytotoxic)": 111}, {"smiles": "CN1CCCC(n2nc(Cc3ccc(Cl)cc3)c3ccccc3c2=O)CC1", "note": "(configuration not stated)", "cell viability, % of control (lower = more cytotoxic)": 9.12}, {"smiles": "CCOc1cc(N)c(Cl)cc1C(=O)NCC1CN(Cc2ccc(F)cc2)CCO1", "note": "(configuration not stated)", "cell viability, % of control (lower = more cytotoxic)": 376}, {"smiles": "Cn1c(=O)c2c(ncn2CC(O)CO)n(C)c1=O", "note": "(configuration not stated)", "cell viability, % of control (lower = more cytotoxic)": 104}, {"smiles": "COCCCOc1cc(C[C@@H](C[C@H](N)[C@@H](O)C[C@H](C(=O)NCC(C)(C)C(N)=O)C(C)C)C(C)C)ccc1OC", "cell viability, % of control (lower = more cytotoxic)": 148}, {"smiles": "CO[C@@]12[C@H](COC(N)=O)C3=C(C(=O)C(C)=C(N)C3=O)N1C[C@@H]1N[C@@H]12", "cell viability, % of control (lower = more cytotoxic)": 2.55}]}]}
